Among the targets are CYP20A1; CYLC1; CYP2E1; DCPS; DMRTC2; DMRT3; DMXL1; DMKN.
What all share (assay): pooled miR-30 sensor sort-seq; sequence = guide strand
Holding throughout (conditions): shRNA
Also: reference of the scale not given here.

Consider TAAATCGGTCAATTTTTCCTTC, for which, in the experiment with CYP20A1, the sensor-assay potency score (higher = more potent) is 0.481.

For the sequence TTGAATTTGCAGATGTGCCATC, the sensor-assay potency score (higher = more potent) in the experiment with CYLC1 was -0.566.

For the sequence TTCTTCTGAAAGCTTTAGGAGG, the sensor-assay potency score (higher = more potent) with CYP20A1 was -0.987.

Sequence TTTATCATTTGTACCTCTCTGG had a sensor-assay potency score (higher = more potent) with CYLC1 of 0.594.

In the case of TTGCATCCTTTGCATCTCCTGA, the sensor-assay potency score (higher = more potent) in the experiment with CYLC1 was -0.744.

For TTATTCTGTGAGTAATTCCTTA, in the experiment with CYLC1, the sensor-assay potency score (higher = more potent) was -0.37.

Take TTGATTTATCATTTGTACCTCT: the sensor-assay potency score (higher = more potent) with CYLC1 is 0.236.

Take TTCTCTTCTACTATTTGCTTGG: the sensor-assay potency score (higher = more potent) with CYLC1 is -0.0318.

As for TTTTTCTTAACTTTCTTTGAAT, the sensor-assay potency score (higher = more potent) in the experiment with CYLC1 was -0.75.

For the sequence TGTCATACAAAACAGAGTCCAG, the sensor-assay potency score (higher = more potent) in the experiment with CYP2E1 was -0.481.

ATATTCTTCAATTCCAACTGGA displayed a sensor-assay potency score (higher = more potent) with CYP2E1 of 0.347.

In the experiment with CYP2E1, TTAAACAAATACATCAGCCTTA yielded a sensor-assay potency score (higher = more potent) of 0.593.

As to TTTCTTGTCATCTTTCTTGACA, the sensor-assay potency score (higher = more potent) with CYLC1 was -0.649.

On to TACACTAAGAAGTACTGTGGTC, for which the sensor-assay potency score (higher = more potent) with CYP20A1 is -0.206.

ATACTTTGTTTCAATAACCTGT: the sensor-assay potency score (higher = more potent) with CYP20A1 is -0.318.

On to TTCATCATCAAACCGATCTGGA, for which, in the experiment with CYP20A1, the sensor-assay potency score (higher = more potent) was -0.00182.

Consider TTATCTAATAATTCTTCTGAAA, for which, in the experiment with CYP20A1, the sensor-assay potency score (higher = more potent) was -1.37.

For TTTATCTAATAATTCTTCTGAA, in the experiment with CYP20A1, the sensor-assay potency score (higher = more potent) was -0.378.

TGAATCTTTCTTAGCATCCTTT: in the experiment with CYLC1, the sensor-assay potency score (higher = more potent) was -0.674.

Turning to TATGGGATCATTACTAGTCTTT, the sensor-assay potency score (higher = more potent) in the experiment with CYLC1 was -0.233.

As for TATCATACTGTCTTCTAGGATC, the sensor-assay potency score (higher = more potent) in the experiment with CYP20A1 was -0.814.

On to TTTCTTGGAATCTTTCTTCAAA, for which, in the experiment with CYLC1, the sensor-assay potency score (higher = more potent) is -0.0994.

ATGCTGACAATATCTGAGCTGC: the sensor-assay potency score (higher = more potent) in the experiment with CYP20A1 is -0.739.

Take TATTATCTGTCTTTGAATCTTT: in the experiment with CYLC1, the sensor-assay potency score (higher = more potent) is 0.0737.

With TTGTTGCATATGAACCTCCTTT, the sensor-assay potency score (higher = more potent) with CYLC1 is -0.831.

In the experiment with CYP2E1, TTATTAAAAATGATTCCCCTGT registered a sensor-assay potency score (higher = more potent) of 0.074.

As for TTTGCAGTTATTATGCAACTGG, the sensor-assay potency score (higher = more potent) in the experiment with CYP20A1 was -0.736.

Take TTGAATGTAGTCTTTTTGGATG: in the experiment with CYLC1, the sensor-assay potency score (higher = more potent) is -0.77.

On to TTGAATCTTTCTTAGCATCCTT, for which, in the experiment with CYLC1, the sensor-assay potency score (higher = more potent) is -0.0997.

The sequence TTTTGAACTTCTTCAGAGGTGG had a sensor-assay potency score (higher = more potent) in the experiment with CYP20A1 of 0.0133.

With TTGACTTCTTGGATTGTTCATT, the sensor-assay potency score (higher = more potent) with CYLC1 was -0.552.

With TATTCCTGTAGTCATCTCCCGT, the sensor-assay potency score (higher = more potent) with DCPS was -0.287.

Regarding TATGCAGAGCAACAGAGGGGGC, the sensor-assay potency score (higher = more potent) with DMRTC2 is -1.35.

For ACACATTTGTGACACTCGCAAG, the sensor-assay potency score (higher = more potent) with DMRTC2 was -1.72.

TACATTAACCTGACAAAGCTTA showed a sensor-assay potency score (higher = more potent) in the experiment with DMRT3 of 0.0811.

On to TTATTTGAAAATTAGGATGGGA, for which the sensor-assay potency score (higher = more potent) in the experiment with DMXL1 stood at 0.431.

With TTTTTCTGAACTTCCATCTGGA, the sensor-assay potency score (higher = more potent) with DMXL1 was 0.702.

For the sequence TTCTGAAGTGGTTGGGAGCTTT, the sensor-assay potency score (higher = more potent) with DMRTC2 was -0.576.

As for TAGCTGAAGAGGGTCTGGGGTG, in the experiment with DMRTC2, the sensor-assay potency score (higher = more potent) was -1.25.

With TACATTGACATTACACATGTTT, the sensor-assay potency score (higher = more potent) with DMRT3 is -0.269.

As for TTGTCTCTGAAAACTGTCCAAG, the sensor-assay potency score (higher = more potent) with DMRT3 was -0.806.

Turning to TTCTTGAACATCATGACTGGAA, the sensor-assay potency score (higher = more potent) with DMXL1 was -0.0948.

As for ATTTGTGACACTCGCAAGCCTG, the sensor-assay potency score (higher = more potent) in the experiment with DMRTC2 is -0.869.

Take TATCAGAGTTGAGTGTGTGCGG: the sensor-assay potency score (higher = more potent) with DMRTC2 is -0.137.

In the experiment with DMRT3, TTTGACACAAATGGACACCCAT had a sensor-assay potency score (higher = more potent) of 0.206.

As to TGTAATTGTAGTTCTGATCGGC, in the experiment with DMKN, the sensor-assay potency score (higher = more potent) is 0.784.

Consider TCTGAGGGACCAGATGTCCGGG, for which the sensor-assay potency score (higher = more potent) in the experiment with DMRTC2 is -1.06.

In turn, TTTGTTTCTGAAAACACTGCTA displayed a sensor-assay potency score (higher = more potent) in the experiment with DMXL1 of 0.164.

In the case of TTTCTAAATAGTATCTACTTAA, in the experiment with DMXL1, the sensor-assay potency score (higher = more potent) was -0.599.

Turning to TAGACTCTCAGGTTCTGCGGAA, the sensor-assay potency score (higher = more potent) with DMRT3 is -0.423.

As to TTACTCTTTGCCACATCTGGGG, the sensor-assay potency score (higher = more potent) with DMRT3 was -0.22.

Take TGACTGAGTACTTCCCACCATA: in the experiment with DMKN, the sensor-assay potency score (higher = more potent) was -1.25.

In turn, TTGGATTTAAAATTCTTCCAGA came in with a sensor-assay potency score (higher = more potent) with DMKN of 0.603.

Take TACTCTTTGCCACATCTGGGGA: in the experiment with DMRT3, the sensor-assay potency score (higher = more potent) was -0.96.

Regarding TTCGCTAATATATACAACTAAG, the sensor-assay potency score (higher = more potent) with DMXL1 is -0.796.

For the sequence TTTTTTAACACTTCAAGCGGCG, in the experiment with DMRT3, the sensor-assay potency score (higher = more potent) was -0.226.

Take TTTGCAGGGGTCTTGACTGAGT: the sensor-assay potency score (higher = more potent) in the experiment with DMKN is -1.13.

Consider ATATGCAGAGCAACAGAGGGGG, for which the sensor-assay potency score (higher = more potent) with DMRTC2 was -0.319.

In turn, TTTGTCACTGAAGACCTCTGTA yielded a sensor-assay potency score (higher = more potent) with DMRT3 of 0.155.

Turning to TTGACACAAATGGACACCCATC, the sensor-assay potency score (higher = more potent) with DMRT3 was -1.32.

(Values after the OligoGym collection.)
